Measured values from PubChem BioAssay (Tox21).
Several values for one entry are separate records, joined by “and”; a condition that tells them apart may be missing. Identical values can stand only once. Records with an inconclusive call do not appear. A structure can be active in one record and inactive in another. Activity calls are given as the source filed them. Unless noted, calls follow the shape of the dose curve; as a rule, active = well fitted curve in the direction sought with a large enough effect in the repeat runs; inconclusive = weak or mixed curves; inactive = no such curve, though single readings can be large; an effect the other way counts as inactive or inconclusive.

What was measured:
[1] = qHTS assay to identify small molecule agonists of the estrogen receptor alpha (ER-alpha) signaling pathway in the presence of an antagonist - cell viability counter screen (AID 1259386);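 also: cells exposed to compounds for 22 h at 37 °C before the viability read; nearly all actives have a fitted effect of over 30% in size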; also: potency is read from the fitted curve at half-maximal effect; as to activity change, negative = cytotoxicity: series mostly up to about 92 µM
How it was run: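 Using estrogen-depleted VM7Luc4E2 cells, the 15-concentration compound series was applied together with 10.0nM ICI-182,780 and incubated 22hr at 37C/5% CO2. Cell viability was then scored by CellTiter-Fluor.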

[2] = target: Progesterone receptor (Homo sapiens) (UniProt P06401); experiment: qHTS assay to identify small molecule agonists of the progesterone receptor (PR) signaling pathway (AID 1346784; calls by dose curve; also: nearly all actives have a fitted effect of over 30% in size; also: potency is read from the fitted curve at half-maximal effect)
Chain of Progesterone receptor (Homo sapiens) (P06401 whole entry, looked up): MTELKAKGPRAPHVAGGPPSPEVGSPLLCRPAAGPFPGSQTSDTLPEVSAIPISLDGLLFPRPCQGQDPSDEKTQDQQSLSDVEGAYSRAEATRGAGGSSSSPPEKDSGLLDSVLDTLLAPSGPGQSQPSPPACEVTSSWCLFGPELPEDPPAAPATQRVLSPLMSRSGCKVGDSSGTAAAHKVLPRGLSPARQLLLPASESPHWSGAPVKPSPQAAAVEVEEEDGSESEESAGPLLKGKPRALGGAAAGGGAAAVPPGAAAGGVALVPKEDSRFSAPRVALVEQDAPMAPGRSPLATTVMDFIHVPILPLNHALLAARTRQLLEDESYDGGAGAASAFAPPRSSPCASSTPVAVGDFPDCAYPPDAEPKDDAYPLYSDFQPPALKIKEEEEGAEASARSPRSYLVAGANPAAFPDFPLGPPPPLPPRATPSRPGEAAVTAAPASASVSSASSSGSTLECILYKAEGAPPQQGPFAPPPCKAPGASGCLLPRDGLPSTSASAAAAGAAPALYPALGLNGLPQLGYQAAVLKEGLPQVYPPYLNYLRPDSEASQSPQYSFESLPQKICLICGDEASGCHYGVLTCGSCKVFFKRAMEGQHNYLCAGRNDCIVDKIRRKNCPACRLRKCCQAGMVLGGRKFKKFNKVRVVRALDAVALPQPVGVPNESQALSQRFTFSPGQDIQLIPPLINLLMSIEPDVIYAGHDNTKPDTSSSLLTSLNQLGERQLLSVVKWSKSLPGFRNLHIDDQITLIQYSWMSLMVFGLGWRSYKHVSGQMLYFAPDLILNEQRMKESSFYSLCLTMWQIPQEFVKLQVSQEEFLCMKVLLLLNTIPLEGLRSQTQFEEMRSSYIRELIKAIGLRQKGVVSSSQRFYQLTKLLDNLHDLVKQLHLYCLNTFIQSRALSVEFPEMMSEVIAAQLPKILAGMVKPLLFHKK
How it was run: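 Seed PR-UAS-bla HEK 293T cells (2% charcoal-stripped FBS), incubate 6 hr at 37C; add compounds in DMSO, 16 hr at 37C; add LiveBLAzer B/G substrate, 2 hr RT; read fluorescence intensity.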

[3] = qHTS assay to identify small molecule antagonists of the progesterone receptor (PR) signaling pathway - cell viability counter screen (AID 1346798); also: nearly all actives have a fitted effect of over 50% in size; also: potency is read from the fitted curve at half-maximal effect; as to activity change, negative = cytotoxicity: series mostly up to about 92 µM
How it was run: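 Measures cytotoxicity in parallel with the PR antagonist reporter read: HEK293T PR-UAS-bla cells get compound and R5020 for 16 hr, and remaining viable cells are quantified by CellTiter-Glo luminescence.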

[4] = qHTS assay to identify small molecule agonists of the progesterone receptor (PR) signaling pathway - cell viability counter screen (AID 1346799; calls by dose curve; also: nearly all actives have a fitted effect of over 45% in size; also: potency is read from the fitted curve at half-maximal effect)
How it was run: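 Using the same plates as the PR reporter screen, HEK293T PR-UAS-bla cells received compounds for 16 hr at 37C and were then lysed with CellTiter-Glo; luminescence was read 30 min later at room temperature.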

[5] = qHTS assay to identify small molecule antagonists of the TGF-beta/Smad signaling pathway - cell viability counter screen (AID 1346824); also: nearly all actives have a fitted effect of over 50% in size; also: potency is read from the fitted curve at half-maximal effect
How it was run: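 SBE-bla HEK 293T cells, incubated overnight, then compound plus 0.25 ng/mL TGF-beta1 (stock added) for 5 hr at 37 C. Viability was read in the same wells by CellTiter-Glo luminescence after 30 min at room temperature.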

[6] = qHTS assay to identify small molecule agonists of the TGF-beta/Smad signaling pathway - cell viability counter screen (AID 1346829); also: nearly all actives have a fitted effect of over 45% in size; also: potency is read from the fitted curve at half-maximal effect; as to activity change, negative = cytotoxicity: top concentration of the series differs between compounds
How it was run: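 HEK 293T SBE-bla line, 5 hr compound exposure at 37 C, multiplexed CellTiter-Glo viability read by luminescence.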

[7] = qHTS assay to identify small molecule agonists of the TGF-beta/Smad signaling pathway (AID 1346859; active = well fitted activation curve with a large enough effect in the signal ratio in the repeat runs, not every such curve was filed as active; the % refers to the signal ratio; also: series mostly up to about 77 µM)
How it was run: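 Beta-lactamase reporter activity downstream of Smad binding elements was measured in stably transfected HEK 293T cells; compounds were incubated for 5 hr, substrate for 2 hr at room temperature.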

[8] = Human pregnane X receptor (PXR) small molecule agonists, qHTS cell viability counter screen (AID 1346977); also: nearly all actives have a fitted effect of over 50% in size; also: potency is read from the fitted curve at half-maximal effect
How it was run: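 After a 5hr pre-incubation, PXR-Luc HepG2 cells received compounds plus positive control in DMSO and were kept 24hr at 37C. Cell viability was quantified by fluorescence from CellTiter-Fluor added for the final hour.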

[9] = Caspase-3/7 induction in HepG2 cells by small molecules, qHTS assay (AID 1346978); also: nearly all actives have a fitted effect of over 15% in size; also: potency is read from the fitted curve at half-maximal effect
How it was run: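 Wild-type HepG2 cells, 2,000/well, settled 5 hr at 37 C and 5% CO2, then compound-treated for 17 hr; caspase-3/7 activity read by luminescent Caspase-Glo 3/7 after 30 min at room temperature.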

[10] = Caspase-3/7 induction in CHO-K1 cells by small molecules, qHTS cell viability counter screen (AID 1346979); also: nearly all actives have a fitted effect of over 35% in size; also: potency is read from the fitted curve at half-maximal effect
How it was run: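 Multiplexed with Caspase-Glo 3/7 in CHO-K1 cells, this counter screen added CellTiter-Fluor after 16hr of compound exposure and recorded fluorescence 1hr later.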

[11] = Caspase-3/7 induction in CHO-K1 cells by small molecules, qHTS assay (AID 1346980); also: nearly all actives have a fitted effect of over 15% in size; also: potency is read from the fitted curve at half-maximal effect
How it was run: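 Wild-type CHO-K1 cells exposed to compounds for 17hr at 37 C, 5% CO2. Caspase-3/7 activity then measured by Caspase-Glo 3/7 luminescence after 30min at room temperature.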

[12] = Caspase-3/7 induction in HepG2 cells by small molecules, qHTS cell viability counter screen (AID 1346981); also: nearly all actives have a fitted effect of over 30% in size; also: potency is read from the fitted curve at half-maximal effect; as to activity change, negative = cytotoxicity: series mostly up to about 92 µM
How it was run: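 After a 5-hr attachment period at 37 C and 5% CO2, wild-type HepG2 cells received compounds in DMSO. Sixteen hours later CellTiter-Fluor was dispensed and the fluorescent signal quantified after a further hour.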

[13] = target: Cytochrome P450 2D6 (Homo sapiens) (UniProt P10635); experiment: Cytochrome P450 Family 2 Subfamily D Member 6 (CYP2D6) small molecule antagonists: luciferase reporter qHTS assay (AID 1671196); also: nearly all actives have a fitted effect of over 50% in size; also: potency is read from the fitted curve at half-maximal effect; as to activity change, negative = inhibition: series mostly up to about 120 µM
Chain of Cytochrome P450 2D6 (Homo sapiens) (P10635 whole entry, looked up): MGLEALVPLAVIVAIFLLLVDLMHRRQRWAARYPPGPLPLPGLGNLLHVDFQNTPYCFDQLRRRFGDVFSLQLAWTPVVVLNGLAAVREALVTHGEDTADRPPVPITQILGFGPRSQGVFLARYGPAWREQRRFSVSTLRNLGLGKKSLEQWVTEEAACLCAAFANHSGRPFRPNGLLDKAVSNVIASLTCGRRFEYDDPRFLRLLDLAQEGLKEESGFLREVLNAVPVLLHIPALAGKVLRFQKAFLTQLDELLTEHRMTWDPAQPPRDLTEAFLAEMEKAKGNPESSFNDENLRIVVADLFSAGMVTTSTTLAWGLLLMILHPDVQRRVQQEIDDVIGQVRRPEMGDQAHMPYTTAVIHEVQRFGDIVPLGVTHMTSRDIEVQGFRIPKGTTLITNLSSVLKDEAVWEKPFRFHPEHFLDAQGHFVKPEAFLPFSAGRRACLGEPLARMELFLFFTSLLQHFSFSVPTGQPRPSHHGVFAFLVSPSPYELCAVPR
How it was run: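 Room-temperature luminescent CYP2D6 activity assay: compound preincubated 10 min with enzyme–substrate mix, NADPH-initiated reaction 1 h, detection reagent 20 min before reading.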

[14] = target: Progesterone receptor (Homo sapiens) (UniProt P06401); experiment: qHTS assay to identify small molecule antagonists of the progesterone receptor (PR) signaling pathway (AID 1346795; active = well fitted inhibition curve with a large enough effect in the signal ratio in the repeat runs, not every such curve was filed as active; the % refers to the signal ratio; also: potency is read from the fitted curve at half-maximal effect)
How it was run: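 Screening used a GripTite HEK293T line with PR-responsive UAS-beta-lactamase. Cells were challenged with compound in the presence of 1 nM R5020 final for 16 hr at 37C; B/G FRET substrate, 2 hr room temperature, fluorescence.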

[15] = target: Thyrotropin-releasing hormone receptor (Homo sapiens) (UniProt P34981); experiment: qHTS assay to identify small molecule antagonists of the thyrotropin-releasing hormone receptor (TRHR) signaling pathway (AID 1346877; active = well fitted inhibition curve with a large enough effect in the repeat runs, not every such curve was filed as active; also: series mostly up to about 51 µM)
Chain of Thyrotropin-releasing hormone receptor (Homo sapiens) (P34981 whole entry, looked up): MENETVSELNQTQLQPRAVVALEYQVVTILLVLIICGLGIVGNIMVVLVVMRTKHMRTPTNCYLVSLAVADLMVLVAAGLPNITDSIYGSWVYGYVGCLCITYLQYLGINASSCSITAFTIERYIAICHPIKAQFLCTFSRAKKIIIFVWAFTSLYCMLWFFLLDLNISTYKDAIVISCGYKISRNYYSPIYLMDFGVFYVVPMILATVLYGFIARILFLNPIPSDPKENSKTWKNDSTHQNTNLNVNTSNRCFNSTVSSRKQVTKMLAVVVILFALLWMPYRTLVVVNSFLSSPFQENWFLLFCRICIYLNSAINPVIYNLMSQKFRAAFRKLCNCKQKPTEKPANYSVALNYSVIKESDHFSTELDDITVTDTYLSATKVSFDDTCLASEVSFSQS
How it was run: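 Calcium signal in dye-loaded TRHR/HEK293 cells; compounds added 5 min before TRH (1 nM final); fluorescence monitored 3 min at 1 s steps.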

[16] = target: Thyrotropin-releasing hormone receptor (Homo sapiens) (UniProt P34981); experiment: qHTS assay to identify small molecule agonists of the thyrotropin-releasing hormone receptor (TRHR) signaling pathway (AID 1346891; calls by dose curve;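 also: HEK293 cells expressing TRHR with calcium dye readout; series mostly up to about 58 µM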)
How it was run: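 Overnight-plated (18 h, 37 °C, 5% CO2) TRHR-Hek293 cells; 2 h calcium dye at 37 °C; compound in DMSO; 3-min kinetic fluorescence read.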

[17] = target: Nuclear receptor subfamily 1 group I member 2 (Homo sapiens) (UniProt O75469); experiment: Human pregnane X receptor (PXR) small molecule agonists, qHTS assay (AID 1346982); also: nearly all actives have a fitted effect of over 35% in size; also: potency is read from the fitted curve at half-maximal effect
Chain of Nuclear receptor subfamily 1 group I member 2 (Homo sapiens) (O75469 whole entry, looked up): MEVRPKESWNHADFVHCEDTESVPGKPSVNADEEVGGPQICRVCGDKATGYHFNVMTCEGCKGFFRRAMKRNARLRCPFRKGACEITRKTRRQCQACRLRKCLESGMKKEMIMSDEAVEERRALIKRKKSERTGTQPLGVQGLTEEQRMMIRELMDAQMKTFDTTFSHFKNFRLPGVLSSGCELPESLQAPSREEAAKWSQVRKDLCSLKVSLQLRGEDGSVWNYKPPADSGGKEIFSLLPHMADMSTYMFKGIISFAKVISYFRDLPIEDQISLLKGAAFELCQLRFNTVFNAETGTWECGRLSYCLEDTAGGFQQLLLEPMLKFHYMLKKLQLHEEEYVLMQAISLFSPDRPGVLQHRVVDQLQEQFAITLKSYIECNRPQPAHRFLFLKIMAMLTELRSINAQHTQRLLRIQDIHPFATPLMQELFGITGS
How it was run: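 Tox21 qHTS; PXR-Luc HepG2; compounds pinned from DMSO; 24 hr, 37 C; ONE-Glo luciferase detection, 30 min room temperature.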

[18] = target: Nuclear receptor subfamily 1 group I member 2 (Homo sapiens) (UniProt O75469); experiment: CYP3A4 induction through human pregnane X receptor (PXR) by small molecules, qHTS assay (AID 1346984); also: nearly all actives have a fitted effect of over 40% in size
How it was run: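 Cells (DPX-2; HepG2 with PXR element plus CYP3A4-promoter luciferase) settled 5hr, then were treated 24hr at 37C. A 3hr, 3uM-final Luciferin-IPA step preceded luminescence measurement with One-Glo.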

[19] = target: Nuclear receptor subfamily 1 group I member 2 (Homo sapiens) (UniProt O75469); experiment: Human pregnane X receptor (PXR) activation by small molecules, qHTS assay (AID 1346985); also: nearly all actives have a fitted effect of over 40% in size
How it was run: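 DPX-2 cells (HepG2 co-transfected with a PXR response element and a CYP3A4-promoter luciferase construct) were seeded at 2,000 per well, rested 5 hr at 37C, then exposed to DMSO-dissolved compounds for 24 hr. Activation was read as luciferase luminescence.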
% is scaled to controls: 0 for no effect and ±100 for the full control effect.

CCCC(=O)OCOC(=O)C1=C(C)NC(C)=C(C(=O)OC)C1c1cccc(Cl)c1Cl (stereo not given)
inactive: Potency [1] | Potency [2] | Potency [3] | Potency [4] | Potency [5] | Potency [6] | Potency [7] | Potency [8] | Potency [9] | Potency [10] | Potency [11] | Potency [12] | Potency [13]

Fc1ccc(C(c2ccc(F)cc2)N2CCNCC2)cc1
inactive: Potency [1] | Potency [2] | Potency [14] | Potency [5] | Potency [6] | Potency [7] | Potency [15] | outcome [16] | Potency [8] | Potency [9] | Potency [10] | Potency [11] | Potency [12] | Potency [17]
active: Potency [13] 2.19 µM

CCC(=O)OC(=O)CC
active: Potency [4] 54 µM
inactive: Potency [1] | Potency [14] | Potency [3] | Potency [5] | Potency [6] | Potency [7] | Potency [15] | outcome [16] | Potency [8] | Potency [9] | Potency [10] | Potency [11] | Potency [12] | Potency [17]

OCCN1CCN(CCCN2c3ccccc3Sc3ccc(C(F)(F)F)cc32)CC1
inactive: Potency [1] | Potency [2] | Potency [5] | Potency [6] | Potency [7] | Potency [15] | outcome [16] | Potency [17]
active: Potency [4] 10.6 µM | Potency [8] 33.5 µM | Potency [10] 29.8 µM

COc1ccc(-c2coc3cc(O)ccc3c2=O)cc1
active: Potency [17] 1.37 µM
inactive: Potency [1] | Potency [2] | Potency [5] | Potency [6] | Potency [7] | Potency [15] | outcome [16] | Potency [8] | Potency [9] | Potency [10] | Potency [11] | Potency [12]

O=C(Oc1ccccc1)Oc1ccccc1
inactive: Potency [1] | Potency [2] | Potency [4] | Potency [6] | Potency [7] | Potency [15] | outcome [16] | Potency [8] | Potency [9] | Potency [10] | Potency [11] | Potency [12]

Oc1ccccc1O
22 µM (active) and inactive: Potency [17]
inactive: Potency [1] | Potency [2] | Potency [5] | Potency [6] | Potency [7] | Potency [15] | Potency [8] | Potency [9] | Potency [11] | Potency [12] | Potency [13]
active: Potency [10] 27.6 µM and 21.7 µM

CCCCC/C=C\C/C=C\CCCCCCCC(=O)O
inactive: Potency [1] | Potency [14] | Potency [5] | Potency [6] | Potency [15] | Potency [8] | Potency [9] | Potency [11] | Potency [12] | Potency [18] | Potency [19]
active: Potency [10] 60.1 µM | Potency [17] 60.1 µM | Potency [13] 31.2 µM

CC(C)(c1cc(Br)c(OCC(Br)CBr)c(Br)c1)c1cc(Br)c(OCC(Br)CBr)c(Br)c1 (stereo not given)
inactive: Potency [1] | Potency [3] | Potency [4] | Potency [5] | Potency [6] | Potency [7] | Potency [15] | outcome [16] | Potency [9] | Potency [10] | Potency [11] | Potency [12] | Potency [17] | Potency [13]

C=C(C)C(=O)OCCCCCCCCCC
inactive: Potency [1] | Potency [2] | Potency [5] | Potency [6] | Potency [7] | Potency [15] | outcome [16] | Potency [9] | Potency [11] | Potency [13]
active: Potency [8] 48.9 µM | Potency [12] 61.6 µM | Potency [17] 30.9 µM

CC(C)=CCC1=C(O)c2ccccc2C(=O)C1=O
active: Potency [1] 43 µM | Potency [8] 60.8 µM | Potency [10] 30.5 µM | Potency [12] 60.8 µM | Potency [17] 19.2 µM | Potency [13] 44.6 µM
inactive: Potency [2] | Potency [5] | Potency [6] | Potency [7] | Potency [15] | outcome [16] | Potency [9] | Potency [11]

CN(C)c1ccc(C(=C2C=CC(=[N+](C)C)C=C2)c2ccc(N(C)C)cc2)cc1
inactive: outcome [16] | Potency [18] | Potency [19]
active: Potency [1] 8.59 µM and 15.4 µM and 5.96 µM | Potency [14] 19.3 µM | Potency [3] 24.2 µM and 30.6 µM and 21.1 µM | Potency [4] 27.2 µM and 21.1 µM | Potency [5] 19.4 µM and 43.6 µM and 19 µM | Potency [6] 19.4 µM and 49 µM and 23.9 µM | Potency [8] 3.84 µM and 2.73 µM and 6.68 µM | Potency [9] 19.2 µM and 27.3 µM and 26.6 µM | Potency [11] 7.66 µM and 6.11 µM and 8.41 µM | Potency [12] 17.1 µM and 9.69 µM and 8.41 µM | Potency [17] 2.42 µM

CCCCCCCCCCCCOCCOCCOCCOCCOCCOCCOCCOCCOCCO
inactive: Potency [6] | Potency [7] | Potency [15] | Potency [11] | Potency [18] | Potency [19] | Potency [13]
active: Potency [1] 23.7 µM | Potency [14] 23.7 µM | Potency [8] 11.9 µM | Potency [10] 11.9 µM | Potency [12] 29.8 µM | Potency [17] 7.5 µM

O=C(O)O
active: Potency [2] 0.373 µM
inactive: activity change, negative = cytotoxicity [1] 1.41% [at 8.39 µM] | viability change, negative = cytotoxic [5] 7.39% [at 6.97 µM] | activity change, negative = cytotoxicity [6] 8.74% [at 6.97 µM] | activation [7] 4.78% [at 6.97 µM] | activity, negative = inhibition [15] 1.6% [at 4.65 µM] | activation [16] -0.122% [at 5.23 µM] | activity change, negative = cytotoxicity [8] 1.04% [at 8.39 µM] | caspase activation [9] 0.0124% [at 8.39 µM] | activity change, negative = cytotoxicity [10] 0.8% [at 8.39 µM] | caspase-3/7 activation [11] 0.298% [at 8.39 µM] | activity change, negative = cytotoxicity [12] -0.291% [at 8.39 µM] | activation [17] 4.39% [at 8.39 µM] | activity change, negative = inhibition [13] -1.63% [at 10.5 µM]

C#C[C@]1(O)CC[C@H]2[C@@H]3[C@H](C)CC4=C(CCC(=O)C4)[C@H]3CC[C@@]21C
inactive: Potency [1] | Potency [5] | Potency [6] | Potency [7] | Potency [8] | Potency [9] | Potency [11] | Potency [12] | Potency [18] | Potency [19] | Potency [13]
active: Potency [2] 0.0188 µM
